From PubChem BioAssay
Compounds with a hit are over-represented: about 2% of the library has one in this group of screens.
TAG inh – inhibitors of triacylglycerol accumulation, primary screen, cell-based, uHTS, fluorescence, H9c2; H9c2 cells, Nile Red lipid (TAG) fluorescence; cells loaded with 200 µM oleic acid; inhibition, % at 12.5 µM; actives 0.66% (n = 230,000); AID 651582, 2012;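 active means pattern-corrected inhibition of lipid staining of at least 50% with the nuclear-stain viability signal not falling by more than 50%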;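 further: 0% = DMSO wells and 100% = triacsin C control wells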
CHT PAM – CHT positive allosteric modulators, primary screen, cell-based, membrane potential dye, choline EC20 | actives 0.49% (n = 310,000) | CHT-expressing cells; active compounds read high; LV-AA mutant CHT in HEK293 cells | B-score at 10 µM;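 active means initial fluorescence not abnormally high and integrated response B-score, plate-corrected, over 3 SD above library mean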
Kir21 inh – inhibitors of mouse Kir2.1 inward-rectifier potassium channel | Inward rectifier potassium channel 2 (Mus musculus), P35561 | HEK293-Kir2.1, FluxOR thallium flux fluorescence; active compounds read low | B-score at 10 µM | actives 0.85% (n = 310,000);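 active means fluorescence ratio B-score at or below minus 3 SD of library scores, with starting-brightness B-score within 2 SD, cut at about -4.2 in these data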;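 further: channel flux triggered by added potassium and thallium sulfate stimulus; B-score of peak minus minimum fluorescence over baseline after thallium stimulus; more negative B-score means stronger Kir2.1 block with less thallium influx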
Target sequence (P35561 whole entry, looked up): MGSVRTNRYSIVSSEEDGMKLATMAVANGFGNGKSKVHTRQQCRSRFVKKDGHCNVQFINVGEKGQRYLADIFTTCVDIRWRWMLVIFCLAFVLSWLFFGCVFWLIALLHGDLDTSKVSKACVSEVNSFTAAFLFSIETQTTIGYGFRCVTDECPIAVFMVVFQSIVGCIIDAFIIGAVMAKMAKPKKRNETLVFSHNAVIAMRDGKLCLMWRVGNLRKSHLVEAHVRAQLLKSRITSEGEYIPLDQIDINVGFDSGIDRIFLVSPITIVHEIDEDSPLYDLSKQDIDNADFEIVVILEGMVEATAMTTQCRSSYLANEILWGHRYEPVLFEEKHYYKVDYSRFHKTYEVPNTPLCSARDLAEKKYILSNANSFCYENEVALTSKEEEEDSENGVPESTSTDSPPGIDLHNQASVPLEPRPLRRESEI
CHT block – inhibitors of human choline transporter CHT | actives 0.86% (n = 310,000) | CHT-expressing cells, membrane potential dye, choline response; active compounds read low | High affinity choline transporter 1 (Homo sapiens), Q9GZV3 | B-score at 10 µM;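 active means B-score over 3 SD under the library average, and starting fluorescence ratio not unusually high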;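 further: choline stimulus applied at its EC90 after an EC20 pre-addition; B-score computed on integrated fluorescence ratio after choline addition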
CHT inh conf – CHT inhibitors, confirmation, cell-based, membrane potential dye, duplicate. CHT activity remaining % of control (active compounds read low), % at 10 µM. shares compounds with CHT block. CHT-expressing cells, choline membrane potential dye; LV-to-AA substituted CHT, HEK293 cells. actives 70% (n = 2,400). AID 493221, 2011;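 active means choline transporter activity left, mean of duplicates at 10 µM, below buffer-only control mean minus 3 SD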;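 further: depolarization triggered by choline at its EC90 following an EC20 pre-addition; 0% = hemicholinium-3 full block and 100% = buffer-only control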
HEK293 MPD ctr – membrane potential effects in parental HEK293, counter-screen for CHT inhibitor project, cell-based, membrane potential dye. shares compounds with CHT block. choline response; active = decrease or increase beyond buffer ±3SD. membrane potential ratio readout (active if shifted either direction beyond buffer ±3SD; no single direction) at 10 µM. actives 4% (n = 2,400);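 further: parental cells lack the transporter so any hit is non-specific; ratio is peak minus trough fluorescence over baseline after EC90 choline challenge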
* hit, by the source's call; i = inactive; . = no result shown.

SMILES | TAG inh | CHT PAM | Kir21 inh | CHT block | CHT inh conf | HEK293 MPD ctr
CC(Sc1nnc(N)s1)C(=O)NCc1ccc2c(c1)OCO2 (stereo unspecified) | 5.8 | . | . | . | . | .
O=C(CC(CC(=O)c1ccc(Cl)cc1)c1ccccc1C(=O)O)c1ccc(Cl)cc1 | . | i | -0.89 | -5.83* | 40.4%* | i
CCOc1cc(-c2nc(-c3ccccc3)c(-c3cc([N+](=O)[O-])ccc3C)[nH]2)ccc1O | . | i | 1.45 | i | . | .
COc1ccc(S(=O)(=O)N2CC3C4C=CC(C4)C3C2)cc1 (stereo unspecified) | . | i | -0.86 | i | . | .
COc1cc2c(cc1OC)C(c1c(Cl)cccc1Cl)NC(=O)C2 (stereo unspecified) | . | i | 0.52 | -5.45* | i | i
O=C(NCc1cn2ccsc2n1)c1cccs1 | 5.5 | i | 1.55 | -5.07* | i | i
O=C(O)CSCc1ccc(Cl)cc1 | -6.8 | i | -0.63 | i | . | .
COc1cccc(NC(=O)CCc2c(C)nc3nc(CNC(=O)c4cccc(F)c4)nn3c2C)c1 | . | i | 1.04 | i | . | .
N#Cc1c(Cl)cccc1N1CCCC1 | 4.0 | i | -1.35 | -7.19* | 49.1%* | i
CC(C)CC(NC(=O)OC(C)(C)C)c1cn([C@@H](CCCCNC(=O)OC(C)(C)C)C(=O)N2CCN(C(=O)OC(C)(C)C)CC2)nn1 (stereo partly specified) | 31.7 | i | 1.9 | i | . | .
CCCCCCCCCCCCCCCC[n+]1ccc(/C=N/O)cc1 | . | i | . | i | . | .
CCc1nnc(NS(=O)(=O)c2ccc(NC(=O)c3cccc(Br)c3)cc2)s1 | . | i | -0.98 | -7.04* | 47.7%* | i
CCCCn1c(-c2csc(CCC)c2)n[nH]c1=S | -4.2 | i | 1.32 | -5.57* | i | i
O=C(Nc1cccc(Cl)c1)c1ccc(S(=O)(=O)NCC2CCCO2)cc1 (stereo unspecified) | . | i | 0.97 | i | . | .
O=C(c1cccc(OC2CCN(Cc3cccc(OCCO)c3)CC2)c1)N1CCCC1 | -5.3 | i | -0.64 | i | . | .
CC(Oc1ccc(Cl)cc1)C(=O)NNC(=S)NC(=O)c1ccco1 (stereo unspecified) | . | i | -0.79 | -6.46* | 58.5%* | i
CCCCSc1nc(C)cc(C)c1S(=O)(=O)c1ccccc1C | -14.4 | i | -1.34 | -7.57* | i | i
CCCn1c(C)cc(=O)c2cc(NC(=O)c3ccccn3)ccc21 | -10.6 | i | -1.98 | -5.1* | 52.9%* | 2.79*
NC(=O)Nc1ccc(C(=O)OCC(=O)NC2CCCCC2)cc1 | 14.2 | i | 1.64 | i | . | .
CC(=O)O[C@H]1C[C@@H]2CC[C@@H]3[C@H](CC[C@@]4(C)[C@H]3C[C@H]([N+]3(C)CCCCC3)[C@@H]4OC(C)=O)[C@@]2(C)C[C@@H]1[N+]1(C)CCCCC1 | 5.9 | i | . | i | . | .
O=C(NCC(F)(F)F)c1ccc2sc([C@@H]3O[C@H](CO)[C@H](O)[C@H](O)[C@H]3O)nc2c1 | 3.9 | . | . | . | . | .
CCCCCc1ccc(OCCC[n+]2ccccc2)c(CCCCC)c1 | 88.5 | i | -3.04 | -15.4* | -5.5%* | i
O=C(CCN1CCOCC1)c1ccc2c(c1)OCCO2 | -4.4 | i | -1.02 | -5.18* | i | i
COC(=O)CN1C(=O)S/C(=C/c2ccc(N3CCCCC3)o2)C1=O | -202.0 | i | -2.48 | -5.14* | i | i
CCOc1cc2[nH]c(=S)n(C(C)C)c(=O)c2cc1OCC | . | i | 0.47 | -8.75* | 51.6%* | i
SMILES | TAG inh | CHT PAM | Kir21 inh | CHT block | CHT inh conf | HEK293 MPD ctr
O=C(CCn1cnnn1)NC1CCCN(Cc2ccccc2F)C1 (stereo unspecified) | 4.3 | i | -1.6 | i | . | .
O=C1OC(c2ccccc2)(c2ccc(O)cc2)c2ccccc21 (stereo unspecified) | -24.0 | . | . | . | . | .
COc1ccc(CC(=O)NCc2cn3ccsc3n2)cc1 | -1.3 | i | 1.35 | i | . | .
CC(C)(C)OC(=O)N1CCC[C@H]1c1nnc(SC/C=C/c2ccccc2)o1 | 12.3 | i | -3.29 | i | . | .
CC[C@@H](C)C(NC(=O)OC(C)(C)C)c1cn([C@@H](CCCCNC(=O)OC(C)(C)C)C(=O)N2CCN(C(=O)OC(C)(C)C)CC2)nn1 (stereo partly specified) | 38.5 | i | 1.59 | -10.8* | i | i
COc1cc(C2C(C#N)=C(N)Oc3c2ccc2ccccc32)ccc1OCC(=O)Nc1ccccc1C (stereo unspecified) | . | i | -0.01 | i | . | .
Oc1ccc(/C=N/NC(=S)NC2CC3CCC2C3)cc1 (stereo unspecified) | 5.6 | i | -2.71 | i | . | .
CC(Oc1ccccc1Cl)C(=O)Nc1ccc(S(=O)(=O)Nc2nccs2)cc1 (stereo unspecified) | 6.2 | i | -0.21 | -7.68* | 65.5%* | i
Cc1ccc2nc(N(CCCN(C)C)C(=O)c3ccc4ncsc4c3)sc2c1 | . | i | -2.96 | i | . | .
O=C(O)CSCC(=O)NCc1c(Cl)cccc1Oc1ccccc1 | 6.6 | i | -0.47 | i | . | .
O=c1[nH]cc(N=Cc2cc(Cl)cc(Cl)c2O)c(=O)[nH]1 | 4.3 | i | -0.13 | -12.6* | 51.4%* | i
Cc1ccc(C(=O)O)cc1N=Cc1cc(Br)cc(Br)c1O | 8.7 | i | -1.99 | -6.17* | 58.9%* | i
CC1CCC(NC(=O)c2ccc(NC3=NC4CS(=O)(=O)CC4S3)cc2)CC1 (stereo unspecified) | . | i | 0.03 | -5.99* | 33.9%* | i
O=C(c1ccc(CS(=O)c2ccccc2Cl)o1)N1CCOCC1 (stereo unspecified) | . | i | 1.15 | i | . | .
Cc1cccc(OCCCn2c(CCNC(=O)C(C)C)nc3ccccc32)c1 | 5.7 | i | -0.22 | -5.12* | i | i
CCSc1nsc(NC(=O)Nc2ccccc2F)n1 | -4.6 | i | -0.48 | i | . | .
Cc1ccccc1CNc1ccc(C(CC(N)=O)NC(=O)c2ccccc2)cc1[N+](=O)[O-] (stereo unspecified) | . | i | 0.39 | -5.39* | i | i
O=C(C1CCCN1S(=O)(=O)c1cccc2nsnc12)N1CCCCC1 (stereo unspecified) | -5.5 | i | -2.81 | -9.82* | i | i
O=C(NCc1ccc(Cl)cc1)c1ccc(CNc2c(N3CCOCC3)c(=O)c2=O)cc1 | 9.2 | i | 1.93 | i | . | .
